Only some compounds are listed: those with a hit (about 21% of all), similar ones and a draw of the others.
Pf growth 96h – Primary qHTS for delayed death inhibitors of the malarial parasite plastid, 96 hour incubation. P. falciparum luciferase reporter growth, 96 h. Potency, µM (highest dose often 28.7 µM), actives largely listed as inhibitors. 320,000 tested, 6.9% active
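Infected RBCs, 2% Hct / 0.05% parasitemia final; luciferase-reporter P. falciparum; cpd 96 h, 37 C, 5% CO2; luciferase detection reagent; luminescence.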
Sm TGR inh – qHTS Assay for the Inhibitors of Schistosoma Mansoni Peroxiredoxins | AID 485364, 2010 | Potency, µM (titrated, usually from 114 µM), usual class: inhibitors | 360,000 tested, 3% active | Schistosoma mansoni thioredoxin glutathione reductase (TGR), Q962Y6 | purified TGR, DTNB reduction, TNB absorbance 405 nm; further: nearly all actives have a fitted effect of over 60% in size
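Kinetic colorimetric format: TGR-catalysed, NADPH-driven DTNB reduction monitored via TNB absorbance. Enzyme dispensed at 20 nM; compound exposure 15 min at room temperature before reaction start.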
CHX counter – Cycloheximide Counterscreen for Small Molecule Inhibitors of Shiga Toxin | cell reporter, cycloheximide protein synthesis inhibition counterscreen | max response, % | 300,000 tested, 12% active | AID 2314, 2010; in the data active means max response mostly above about 13%, no sharp cut-off; inactive means mostly below about 14%; further: read at 38.3 µM for the half of the compounds with a filed dose
Pf growth 48h – Primary qHTS for delayed death inhibitors of the malarial parasite plastid, 48 hour incubation | P. falciparum luciferase growth in erythrocytes, 48 h | Potency, µM (highest dose often 28.7 µM), most hits filed as inhibitors | 310,000 tested, 5.9% active
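Luciferase-expressing P. falciparum in infected erythrocytes (2% hematocrit, 0.1% parasitemia final) in RPMI 1640/0.5% Albumax were exposed to compound for 48 hours at 37 C, 5% CO2; growth read as luminescence.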
Shiga toxin inh – A qHTS for Small Molecule Inhibitors of Shiga Toxin | Vero cells, Shiga toxin protein synthesis inhibition reporter | inhibition, % at 38.7 µM | 290,000 tested, 9.2% active; in the data active means inhibition mostly above about 28%, no sharp cut-off; inactive means mostly below about 43%
NS1 inh – qHTS Assay for Inhibitors of Influenza NS1 Protein Function; Potency, µM (series often up to 46.1 µM); 270,000 tested, 0.4% active; calls by dose curve; further: actives are rising curves; nearly all actives have a fitted effect of over 50% in size
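In this qHTS, NS1 from influenza A is expressed in budding yeast, where it slows growth. Cells are switched from glucose to 2% galactose medium (pH 6.0, -URA), treated with compound, and growth recovery is read at OD600.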
Each line names hits and unclear results; the compound was inactive in the other large screens. Unless noted, the call rests on the fitted dose curve; in most records, active means well fitted curve in the direction sought with a large enough effect; inconclusive means small, poorly fitted or top-dose-only effect, or another doubt; inactive means no such curve, though single readings can be large; an effect the other way counts as inactive or inconclusive.

CCCn1c2ccccc2c2cnn(CC(=O)NC3CCC(C)CC3)c(=O)c21 (centres undefined)	none
CCOc1ccc(NS(=O)(=O)c2ccc3[nH]cc(C(=O)NCCc4ccccc4)c(=O)c3c2)cc1	none (no result: Pf growth 96h, CHX counter, Pf growth 48h, Shiga toxin inh, NS1 inh)
CC(C)(C)c1ccc(C(=O)NC2(C(F)(F)F)NC(=O)N(CCc3ccccc3)C2=O)cc1 (centres undefined)	none (no result: Pf growth 96h, CHX counter, Pf growth 48h, Shiga toxin inh, NS1 inh)
O=C(Nc1ccccc1N1CCCC1)c1cccc(-c2cc3ccccc3oc2=O)c1	Pf growth 96h inconclusive, CHX counter 18, Pf growth 48h inconclusive, NS1 inh inconclusive
COC(=O)c1ccc([C@@H]2Nc3c(cccc3C(F)(F)F)[C@@H]3C=CC[C@@H]32)cc1	none (no result: Pf growth 96h, CHX counter, Pf growth 48h, Shiga toxin inh, NS1 inh)
CC[n+]1ccc(C)c2cc(S(=O)C(F)(F)F)ccc21 (centres undefined)	Pf growth 96h inconclusive, Pf growth 48h 3.7µM
C#CCOCCOCCOCCNc1nc(N2CCN(C(=O)CCCCCCCCCCNC(=O)Cn3cc(C[C@@H](C)O)nn3)CC2)nc(N2CCN(C(=O)CCCCCCCCCCNC(=O)[C@@H]([C@H](C)CC)n3cc(CCCCCN)nn3)CC2)n1	Pf growth 96h inconclusive, Pf growth 48h 2.33µM (no result: CHX counter, Shiga toxin inh, NS1 inh)
CCn1c(SCC(=O)Nc2cc(C)on2)nc2sc(C)c(C)c2c1=O	Pf growth 96h 12µM
OCC[C@@H]1C[C@@H](O)[C@H](O)[C@]2(OCc3ccccc32)O1	none
CC(=O)Nc1c2c(nn1-c1ccccc1C)CS(=O)C2 (centres undefined)	Sm TGR inh 50µM
COc1cccc(N2CCN(C(=O)c3cc4c(s3)-c3ccccc3OC4)CC2)c1	Pf growth 96h 4.15µM
CCn1cc(C(=O)NCCN(C)CCc2ccccc2)c(=O)c2cc(S(=O)(=O)N(C)C)ccc21	Pf growth 96h inconclusive, Pf growth 48h inconclusive
COc1ccc(NC(=O)/C=C/c2ccc(C)o2)cc1S(=O)(=O)N1CCOCC1	Sm TGR inh 17.8µM
Cc1cnc(NC(=O)C2CC(=O)N(c3cccc(Cl)c3)C2)s1 (centres undefined)	none
Cc1ccc2cc(CCl)c(Cl)nc2c1	Sm TGR inh 25.1µM
Cc1cc(Cl)ccc1Nc1sc(C(=O)c2cc3cc(Cl)ccc3o2)c(N)c1C#N	none (no result: Pf growth 96h, Sm TGR inh, CHX counter, Pf growth 48h, Shiga toxin inh)
Fc1ccc(-c2nn(-c3ccc(Cl)cc3)c3c2cnc2ccc(F)cc23)cc1	none (no result: Pf growth 96h, CHX counter, Pf growth 48h, Shiga toxin inh, NS1 inh)
COc1ccc(CC(=O)Nc2c3c(nn2-c2cccc(C)c2C)CS(=O)C3)cc1 (centres undefined)	Pf growth 96h inconclusive
Cc1ccc(-n2ncc(Cl)c2C(=O)NCc2ccccc2)cc1	CHX counter 42.4, Shiga toxin inh 57.6
O=C(Cc1ccccc1)N/N=C/c1ccc[nH]1	none
N/C(=N\OC(=O)c1cccc(Cn2cc(C(F)(F)F)ccc2=O)c1)c1ccc(Cl)cc1	Pf growth 96h inconclusive, Pf growth 48h inconclusive
O=C(O)CC1(CC(=O)Nc2ccc3c(c2)OCCCO3)CCCCC1	none
COc1ccccc1-c1ccc(SCC(=O)NC2CCCC2)nn1	none (no result: CHX counter, Shiga toxin inh, NS1 inh)
c1ccc(N/N=C(\Cc2ncc[nH]2)c2ccccc2)cc1	Pf growth 96h 9.3µM, Pf growth 48h inconclusive (no result: NS1 inh)
Clc1cccc(N/N=C(\Cc2nc3ccccc3[nH]2)c2ccccc2)c1	Pf growth 96h 4.1µM, CHX counter 21, Pf growth 48h 12µM, Shiga toxin inh 54
Cc1cnc(CNC(=O)c2ccc3oc(Cc4ccccc4)nc3c2)[nH]1	none
COc1ccc(OC)c(C2=NO[C@@](CC(=O)O)(C(=O)Nc3ccc4c(c3)OCCO4)C2)c1	Sm TGR inh 12.6µM, CHX counter 64.6, Shiga toxin inh 76.8
N#Cc1ccc(OCC(=O)NC2=NCCS2)cc1	none (no result: NS1 inh)
Cc1ccc(-c2nnc(-c3ccc(Br)cc3)o2)o1	Pf growth 96h 2.6µM, CHX counter 18, Shiga toxin inh 27
CCOC(=O)c1cc2cc(OC)ccc2nc1C	Pf growth 96h inconclusive, CHX counter 16, Shiga toxin inh 88
ClC1(Cl)CC1CSc1nnc(-c2ccncc2)o1 (centres undefined)	Pf growth 96h inconclusive, CHX counter 19
O=C(CSc1nnc(-c2cccs2)n1C1CC1)NCC1CCCO1 (centres undefined)	none (no result: CHX counter, Shiga toxin inh, NS1 inh)
Cc1ccc(C2=NO[C@@](CC(=O)O)(C(=O)Nc3ccc4c(c3)OCCO4)C2)cc1	Sm TGR inh 14.1µM, CHX counter 128.9, Shiga toxin inh 117.4
COc1ccc2c(COC(=O)CC3Sc4ccccc4NC3=O)cc(=O)oc2c1 (centres undefined)	Pf growth 96h inconclusive, CHX counter 19.9, Pf growth 48h inconclusive
COC(=O)c1cccc(-c2noc(-c3ccccc3F)n2)c1	none (no result: CHX counter, Shiga toxin inh, NS1 inh)
CC(=O)Nc1cccc(C(=O)N/N=C/c2ccccc2F)c1	Pf growth 96h 6.57µM, CHX counter 46.1, Shiga toxin inh 28.1
CN(CC(=O)NCCN1CCN(c2ccccc2)CC1)S(=O)(=O)c1ccc2c(c1)CCC(=O)N2	Pf growth 96h 4.7µM (no result: Pf growth 48h)
Cc1csc2c(N(C)CCO)ncnc12	Pf growth 48h inconclusive
c1ccc2[nH]c(Cn3nnc4ccccc43)nc2c1	none (no result: CHX counter, Shiga toxin inh, NS1 inh)
O=C(Oc1ccc2c(=O)c(Oc3ccc4ccccc4c3)coc2c1)c1cncc(Br)c1	none
Cc1ccc(CNC(=O)c2cc(-c3ccc(C)c(C)c3)nc3ccccc23)cc1	none (no result: Pf growth 96h, CHX counter, Pf growth 48h, Shiga toxin inh, NS1 inh)
COc1ccc(CCC(=O)N2CCCC(Nc3ccc(C)c(C)c3)C2)cc1OC (centres undefined)	Pf growth 96h inconclusive, CHX counter 23
COc1ccc2[nH]c(C)c(C(=O)CN(C)C)c2c1	Pf growth 96h inconclusive, Sm TGR inh 40µM, Pf growth 48h inconclusive
COc1cccc(C2=NOC(C(=O)Nc3ccc4c(c3)OCO4)C2)c1OC (centres undefined)	none
COc1ccc(C2CC(c3cccs3)=NN2C(=O)CSc2nc(=O)n3ccccc3n2)cc1 (centres undefined)	Pf growth 96h 8.3µM, Pf growth 48h 13µM (no result: CHX counter, Shiga toxin inh, NS1 inh)
CCc1ccccc1NC(=O)c1cccc(NC(=O)/C=C/c2ccco2)c1	Sm TGR inh 20µM, CHX counter 69, Shiga toxin inh 105
CCC(=O)Nc1c(S(=O)(=O)c2ccc(C)cc2)c2nc3ccccc3nc2n1C(C)c1ccccc1 (centres undefined)	Pf growth 96h inconclusive, Pf growth 48h inconclusive
COC(=O)c1ccc(N2CCN(C)CC2)c([N+](=O)[O-])c1	none (no result: NS1 inh)
COc1c(OC)c(O)c2c(=O)cc(-c3c(O)cccc3O)oc2c1OC	Pf growth 96h inconclusive, CHX counter 17, Pf growth 48h inconclusive, NS1 inh inconclusive
Cc1c(C(=O)O)oc2ccc3c(c12)C(O)CC(C)(C)O3 (centres undefined)	Pf growth 96h 4.7µM
Cc1cc2nc(-c3ccc[nH]c3=O)n(Cc3ccccc3F)c2cc1C	CHX counter 37.6, Shiga toxin inh 43.3
Cc1ccc(NC(=O)c2ccc(Cl)nc2)cc1	CHX counter 34, Shiga toxin inh 140
Cc1ccccc1S(=O)(=O)NC1OC(=O)C(Oc2ccccc2)=C1Br (centres undefined)	Sm TGR inh 8.9µM
COc1ccc(-c2nnc(-c3cccs3)o2)cc1OC	CHX counter 51, Shiga toxin inh 92
